Measured values reported in the supplement of paper PMC11006884.
The full data set covers some 6,500 targets. This sample favours those with a hit. About 2% of all pairs of compound and target were hits.

These targets were tested with COC(=O)C#Cc1ccccc1 [methyl 3-phenylpropiolate] (assay: log2 ratio of iodoacetamide-alkyne labeling of the cysteine site, DMSO over compound (competition); higher = stronger covalent engagement of the cysteine by the compound, active = 1 or more). Settings: 500 µM; treatment time 1 h; system: HEK293T cell lysate.
Method in brief: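 Electrophile (500 µM) or vehicle was added to HEK293T lysate (2 mg/mL) for 1 h at ambient temperature before iodoacetamide alkyne labelling (1 h) and click coupling to sCIP-TMT reagents. After pooling, overnight trypsin digestion at 37 °C, streptavidin enrichment and acid elution, peptides were measured by Orbitrap Eclipse LC-MS/MS with FAIMS and quantified in FragPipe. Each cysteine's log2 competition ratio compares mean control-channel with mean compound-channel reporter intensity, control over compound. Data came from duplicate channels across three replicates, excluding cysteines quantified in only one replicate.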

Chain of UniProt Q9Y4R8 (Q9Y4R8 whole entry, looked up): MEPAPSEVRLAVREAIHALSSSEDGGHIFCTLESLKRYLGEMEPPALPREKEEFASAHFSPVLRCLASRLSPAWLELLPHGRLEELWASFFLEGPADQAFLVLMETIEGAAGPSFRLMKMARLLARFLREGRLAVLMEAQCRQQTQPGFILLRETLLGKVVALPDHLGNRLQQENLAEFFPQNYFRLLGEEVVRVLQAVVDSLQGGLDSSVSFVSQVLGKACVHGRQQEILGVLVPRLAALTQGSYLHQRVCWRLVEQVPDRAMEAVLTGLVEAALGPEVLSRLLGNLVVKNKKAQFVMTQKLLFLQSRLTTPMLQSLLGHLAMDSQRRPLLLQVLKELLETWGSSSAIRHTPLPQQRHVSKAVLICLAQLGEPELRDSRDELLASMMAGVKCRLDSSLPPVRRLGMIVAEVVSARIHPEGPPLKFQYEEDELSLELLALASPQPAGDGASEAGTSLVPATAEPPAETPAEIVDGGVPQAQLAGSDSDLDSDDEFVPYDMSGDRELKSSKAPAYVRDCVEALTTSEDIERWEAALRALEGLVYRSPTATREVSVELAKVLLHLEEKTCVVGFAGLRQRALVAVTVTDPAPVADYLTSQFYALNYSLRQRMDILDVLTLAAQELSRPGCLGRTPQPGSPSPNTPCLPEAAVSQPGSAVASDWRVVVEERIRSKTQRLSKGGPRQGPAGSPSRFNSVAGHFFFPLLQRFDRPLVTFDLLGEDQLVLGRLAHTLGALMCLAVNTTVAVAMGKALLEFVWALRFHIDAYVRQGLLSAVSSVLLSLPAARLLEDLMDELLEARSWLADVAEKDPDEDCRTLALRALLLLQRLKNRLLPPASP
Chain of UniProt Q9NTI5 (Q9NTI5 whole entry): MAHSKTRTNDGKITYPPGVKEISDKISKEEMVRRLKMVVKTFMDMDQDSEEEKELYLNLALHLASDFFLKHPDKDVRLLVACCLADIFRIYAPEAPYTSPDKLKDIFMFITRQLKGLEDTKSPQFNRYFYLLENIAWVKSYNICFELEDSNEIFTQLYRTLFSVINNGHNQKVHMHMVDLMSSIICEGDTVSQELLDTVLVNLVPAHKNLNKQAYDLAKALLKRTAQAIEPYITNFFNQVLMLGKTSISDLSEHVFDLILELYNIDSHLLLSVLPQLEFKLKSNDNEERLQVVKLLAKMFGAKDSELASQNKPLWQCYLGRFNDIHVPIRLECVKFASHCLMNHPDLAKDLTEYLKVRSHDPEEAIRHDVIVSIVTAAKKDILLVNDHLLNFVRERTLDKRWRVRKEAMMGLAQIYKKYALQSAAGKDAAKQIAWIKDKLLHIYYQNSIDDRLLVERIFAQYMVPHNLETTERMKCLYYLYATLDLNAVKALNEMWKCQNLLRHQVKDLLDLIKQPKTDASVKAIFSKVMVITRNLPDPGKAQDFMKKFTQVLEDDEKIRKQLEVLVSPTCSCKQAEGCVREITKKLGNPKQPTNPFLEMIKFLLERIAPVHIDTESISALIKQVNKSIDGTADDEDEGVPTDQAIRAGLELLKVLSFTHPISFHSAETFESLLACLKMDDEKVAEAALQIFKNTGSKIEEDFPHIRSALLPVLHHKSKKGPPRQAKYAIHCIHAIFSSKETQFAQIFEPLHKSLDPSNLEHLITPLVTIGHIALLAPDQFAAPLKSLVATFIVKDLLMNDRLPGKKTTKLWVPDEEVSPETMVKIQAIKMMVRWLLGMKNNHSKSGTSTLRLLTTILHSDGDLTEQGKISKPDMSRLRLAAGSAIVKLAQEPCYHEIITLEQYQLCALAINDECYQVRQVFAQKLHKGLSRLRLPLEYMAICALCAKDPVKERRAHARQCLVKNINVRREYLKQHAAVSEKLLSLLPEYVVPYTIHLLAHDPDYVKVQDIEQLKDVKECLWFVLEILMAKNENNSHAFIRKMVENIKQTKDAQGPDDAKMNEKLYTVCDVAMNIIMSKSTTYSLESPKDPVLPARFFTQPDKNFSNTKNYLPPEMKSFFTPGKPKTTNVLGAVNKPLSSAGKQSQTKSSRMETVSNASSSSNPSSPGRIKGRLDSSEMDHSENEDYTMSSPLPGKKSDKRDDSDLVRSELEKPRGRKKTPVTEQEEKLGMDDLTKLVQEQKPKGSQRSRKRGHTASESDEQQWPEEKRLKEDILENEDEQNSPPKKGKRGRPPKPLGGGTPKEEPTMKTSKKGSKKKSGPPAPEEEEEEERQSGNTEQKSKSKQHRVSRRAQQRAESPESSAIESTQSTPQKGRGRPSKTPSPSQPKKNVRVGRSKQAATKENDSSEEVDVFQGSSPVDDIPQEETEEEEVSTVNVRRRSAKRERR
Chain of UniProt Q9BVQ7 (Q9BVQ7 whole entry, looked up): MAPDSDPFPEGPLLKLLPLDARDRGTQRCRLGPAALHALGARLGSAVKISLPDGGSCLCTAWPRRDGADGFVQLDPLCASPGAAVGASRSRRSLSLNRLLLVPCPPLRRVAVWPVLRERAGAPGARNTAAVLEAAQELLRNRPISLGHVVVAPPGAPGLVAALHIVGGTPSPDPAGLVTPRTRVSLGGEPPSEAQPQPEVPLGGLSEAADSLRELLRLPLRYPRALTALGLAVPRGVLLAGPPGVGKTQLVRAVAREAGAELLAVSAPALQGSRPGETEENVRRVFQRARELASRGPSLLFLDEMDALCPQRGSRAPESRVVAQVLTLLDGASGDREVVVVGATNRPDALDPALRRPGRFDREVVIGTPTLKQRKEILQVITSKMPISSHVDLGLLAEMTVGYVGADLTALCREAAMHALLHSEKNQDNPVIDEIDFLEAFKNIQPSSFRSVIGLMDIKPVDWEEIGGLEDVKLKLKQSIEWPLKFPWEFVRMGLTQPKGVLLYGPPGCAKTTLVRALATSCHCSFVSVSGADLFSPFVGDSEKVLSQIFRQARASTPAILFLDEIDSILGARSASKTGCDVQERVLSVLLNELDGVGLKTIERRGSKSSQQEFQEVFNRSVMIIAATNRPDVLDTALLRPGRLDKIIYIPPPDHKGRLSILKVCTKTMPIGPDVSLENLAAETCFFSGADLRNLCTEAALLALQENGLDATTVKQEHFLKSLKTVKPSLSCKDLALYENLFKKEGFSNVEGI
Chain of UniProt Q9Y613 (Q9Y613 whole entry, looked up): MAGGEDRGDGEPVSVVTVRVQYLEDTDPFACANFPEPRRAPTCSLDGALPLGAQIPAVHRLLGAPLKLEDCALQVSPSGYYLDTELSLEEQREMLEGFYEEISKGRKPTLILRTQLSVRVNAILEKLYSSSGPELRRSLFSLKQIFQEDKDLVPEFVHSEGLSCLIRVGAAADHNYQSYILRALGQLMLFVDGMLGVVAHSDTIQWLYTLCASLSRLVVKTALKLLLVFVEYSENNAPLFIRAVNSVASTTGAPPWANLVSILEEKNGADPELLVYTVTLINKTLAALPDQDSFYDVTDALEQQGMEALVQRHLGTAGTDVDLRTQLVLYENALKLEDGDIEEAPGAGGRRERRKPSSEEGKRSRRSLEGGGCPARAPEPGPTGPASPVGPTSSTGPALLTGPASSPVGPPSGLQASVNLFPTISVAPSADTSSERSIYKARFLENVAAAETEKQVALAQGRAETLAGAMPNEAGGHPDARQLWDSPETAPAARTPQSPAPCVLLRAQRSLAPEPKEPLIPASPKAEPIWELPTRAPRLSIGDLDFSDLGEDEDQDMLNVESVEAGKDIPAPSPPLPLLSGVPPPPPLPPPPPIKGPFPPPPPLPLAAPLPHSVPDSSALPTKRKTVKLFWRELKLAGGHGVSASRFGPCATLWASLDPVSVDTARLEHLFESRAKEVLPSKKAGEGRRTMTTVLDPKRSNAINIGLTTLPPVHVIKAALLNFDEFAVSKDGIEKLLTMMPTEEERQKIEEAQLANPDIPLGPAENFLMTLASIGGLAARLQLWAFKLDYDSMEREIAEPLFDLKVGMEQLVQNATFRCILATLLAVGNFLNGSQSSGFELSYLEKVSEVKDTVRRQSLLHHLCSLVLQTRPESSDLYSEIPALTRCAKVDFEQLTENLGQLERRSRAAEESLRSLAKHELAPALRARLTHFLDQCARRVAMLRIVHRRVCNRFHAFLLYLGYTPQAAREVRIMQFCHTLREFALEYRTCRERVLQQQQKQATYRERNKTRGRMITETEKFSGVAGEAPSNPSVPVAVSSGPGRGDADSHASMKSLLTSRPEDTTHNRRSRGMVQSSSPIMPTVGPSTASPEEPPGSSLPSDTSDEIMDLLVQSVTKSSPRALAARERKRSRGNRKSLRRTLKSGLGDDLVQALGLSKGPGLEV
Chain of UniProt Q9UER7 (Q9UER7 whole entry, looked up): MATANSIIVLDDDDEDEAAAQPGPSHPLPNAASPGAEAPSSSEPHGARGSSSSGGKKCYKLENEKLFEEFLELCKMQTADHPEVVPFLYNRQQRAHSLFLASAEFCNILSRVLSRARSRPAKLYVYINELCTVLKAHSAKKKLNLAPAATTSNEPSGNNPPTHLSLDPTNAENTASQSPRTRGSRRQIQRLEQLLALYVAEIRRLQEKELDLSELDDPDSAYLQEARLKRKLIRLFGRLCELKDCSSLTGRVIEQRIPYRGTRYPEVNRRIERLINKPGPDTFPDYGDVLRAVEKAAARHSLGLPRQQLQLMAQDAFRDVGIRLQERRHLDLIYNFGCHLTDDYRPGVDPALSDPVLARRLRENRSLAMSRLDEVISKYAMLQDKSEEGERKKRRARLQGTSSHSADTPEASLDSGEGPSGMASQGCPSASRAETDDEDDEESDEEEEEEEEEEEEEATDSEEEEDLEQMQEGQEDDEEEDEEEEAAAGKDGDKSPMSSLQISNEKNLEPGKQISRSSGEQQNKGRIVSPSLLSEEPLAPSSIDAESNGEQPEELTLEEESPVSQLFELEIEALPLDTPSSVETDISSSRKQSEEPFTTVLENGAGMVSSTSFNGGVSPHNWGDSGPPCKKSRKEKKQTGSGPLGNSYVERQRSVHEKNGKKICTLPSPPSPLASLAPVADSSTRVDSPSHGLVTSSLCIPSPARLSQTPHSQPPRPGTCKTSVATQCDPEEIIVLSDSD

Target	log2 ratio of iodoacetamide-alkyne labeling
SRRM2 C1016 (UniProt Q9UQ35)	1.12 (active)
UniProt Q9NW64_C24	0.351 (inactive)
UniProt Q9UBD5_C159	1.13 (active)
UniProt Q9NRP4_C80	0.483 (inactive)
UniProt Q9NV64_C29	1.11 (active)
PDS5B C1069 (UniProt Q9NTI5)	0.199 (inactive)
NFU1 C213 (UniProt Q9UMS0)	0.895 (inactive)
MAP3K4 C163 (UniProt Q9Y6R4)	0.0336 (inactive)
KIF3A C621 (UniProt Q9Y496)	0.962 (inactive)
AK6 C53 (UniProt Q9Y3D8)	0.109 (inactive)
NCDN C4 (UniProt Q9UBB6)	1.66 (active)
UniProt Q9Y520_C223	0.239 (inactive)
EPS15L1 C470 (UniProt Q9UBC2)	0.13 (inactive)
DAXX C720 (UniProt Q9UER7)	1.35 (active)
UniProt Q9UPN4_C218	0.212 (inactive)
SPATA5L1 C78 (UniProt Q9BVQ7)	0.204 (inactive)
IKBKG C347 (UniProt Q9Y6K9)	0.397 (inactive)
NOSIP C185 (UniProt Q9Y314)	0.25 (inactive)
FHOD1 C31 (UniProt Q9Y613)	0.248 (inactive)
SRRM2 C1480 (UniProt Q9UQ35)	0.319 (inactive)
TELO2 C367 (UniProt Q9Y4R8)	0.0485 (inactive)
MDN1 C3492 (UniProt Q9NU22)	0.35 (inactive)
DIS3 C213 (UniProt Q9Y2L1)	0.313 (inactive)
